test system: WNK1; conditions: concentration: 1 μM, replicates: in singlicate; n = 1
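Also: KINOMEscan kinase panel screen.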

Row | Compound | %Inh [%]
1 | COc1cc(Nc2nccc(N3CCC(NC(=O)C4COc5ccccc5O4)C3)n2)cc(OC)c1OC (centres unmarked) [GSK1379761] | 1
2 | Cc1c(Cn2c(C)nn3c(=O)cc(N4CCO[C@H](C)C4)nc23)cccc1C(F)(F)F [GSK2373690] | 11
3 | COc1ccc(-n2cnc3c(N)ncnc32)cc1 [SKF-97236] | 11
4 | Nc1nc(-c2ccccc2F)c(-c2ccnc3ccccc23)s1 [GW560459] | 11
5 | O=C(Nc1n[nH]c2cc(-c3ccccc3F)ccc12)C1CC1 [SB-733371] | 0
6 | Cc1nnc(-c2ccc3ncn(-c4ccc(S(C)=O)cc4)c3c2)o1 (centres unmarked) | 0
7 | CCn1c(-c2ccoc2)nc2cnccc21 [SB-733887] | 15
8 | CCC(=O)c1c(-c2ccccc2)c2cc(Cl)ccc2c(=O)n1Cc1cc(S(C)(=O)=O)n(CC(F)F)n1 | 0
9 | FC(F)(F)c1ccc(-c2ncn(CCCN3CCOCC3)c2-c2ccncc2)cc1 [SB-217780] | 20
10 | COc1ccc(CNC(=O)NC2CCN(c3ccnc(Nc4ccc(F)cc4)n3)C2)cc1 (centres unmarked) [GSK1379706] | 0
11 | COc1cc2ncn(-c3cc(OCc4ccncc4Br)c(C(N)=O)s3)c2cc1OC [GW854278] | 19
12 | COC(=O)c1c(-c2ccccc2)c2cc(C)ccc2c(=O)n1Cc1ccccc1 | 0
13 | COc1ccc(-c2coc3ccc(-c4nnc(SCc5cccc(C#N)c5)o4)cc23)cc1 | 0
14 | Cc1ccc(-c2ccc3c(ccc4sc5c(c43)NC[C@@H](C)N=C5N(C)C)n2)cn1 | 0
15 | O=c1cc(N2CCOCC2)nc2n(Cc3ccc(F)c(Cl)c3)ccn12 [GSK2297099] | 8
16 | COc1cc2ncn(-c3cc(OCCCc4ccccc4)c(C(N)=O)s3)c2cc1OC [GSK205189] | 0
17 | CN1C(=O)C(Nc2cc(Cl)c(O)c(Cl)c2)=C(c2ccc(Cl)cc2)C1=O [SB-404321] | 0
18 | CCC(=O)c1c(-c2ccccc2)c2cc(Cl)ccc2c(=O)n1Cc1cc(C(=O)NC2CC2)n(C)n1 | 0
19 | O=C1NC(=O)C(c2ccccc2)=C1Nc1cccc(O)c1 [SB-390534] | 0

Row | Compound | %Inh [%]
20 | COc1cc2nccc(Nc3cccc(Oc4ccccc4)c3)c2cc1OC.Cl [GW284543] | 0
21 | Cc1nn2c(=O)cc(N3CCOCC3)nc2n1Cc1cccc(Cl)c1Cl [GSK2342769] | 0
22 | O=C(Nc1n[nH]c2nc(-c3ccccc3)c(Cl)cc12)C1CC1 [SB-734909] | 1
23 | Cl.NS(=O)(=O)c1cccc(Nc2cc(-c3ccc(F)cc3)n[nH]2)c1 [GW824645] | 35
24 | Cc1cc(Nc2nc(-c3cccc(C)n3)nc3ccccc23)ccn1 [GW872411] | 0
25 | Nc1n[nH]c2nnc(-c3ccccc3)c(-c3ccccc3)c12 [GW554060] | 3
26 | CCC(=O)c1c(-c2ccccc2)c2cc(Cl)ccc2c(=O)n1Cc1ccc(C(=O)O)cc1 | 0
27 | Nc1ncnc2c1ncn2-c1cccc(F)c1 [SKF-97560] | 3
28 | Cl.c1ccc(Cn2cnc3cc(Nc4ncnc5ccccc45)ccc32)cc1 [GW272142] | 2
29 | COc1cc2nccc(Nc3ccc(OCc4ccc(NC(C)=O)cc4)cc3)c2cc1OC.Cl [GW440135] | 2
30 | CCS(=O)(=O)c1ccc(OC)c(Nc2ncc(-c3ccc(F)cc3)o2)c1.Cl [GW591947] | 2
31 | Cc1cccc(-c2nc(Nc3ccc4c(cnn4C)c3)c3ccccc3n2)n1 [GW876731] | 18
32 | CCS(=O)c1ccc(-c2coc3ccc(-c4nnc(C)o4)cc23)cc1 (centres unmarked) | 0
33 | Cc1cccc(-c2cc(-c3c[nH]nc3-c3ccccn3)ccn2)c1 [GW679395] | 11
34 | COc1cccc(-n2cnc3c(N)ncnc32)c1 [SKF-97416] | 7
35 | CCC(=O)c1c(-c2ccccc2)c2cc(Cl)ccc2c(=O)n1Cc1cc(S(C)(=O)=O)n(CC(N)=O)n1 | 0
36 | CCCC(=O)Nc1n[nH]c2ncc(-c3cccc4ccccc34)cc12 [SB-642057] | 12
37 | Cc1nc(N(C)[C@H]2CN(C(=O)CC#N)CC[C@H]2C)c2cc[nH]c2n1 | 0

test system: WNK2; conditions: concentration: 1 μM, replicates: in singlicate; n = 1

Row | Compound | %Inh [%]
38 | COc1cc(Nc2nccc(N3CCC(NC(=O)C4COc5ccccc5O4)C3)n2)cc(OC)c1OC (centres unmarked) [GSK1379761] | 19
39 | Cc1c(Cn2c(C)nn3c(=O)cc(N4CCO[C@H](C)C4)nc23)cccc1C(F)(F)F [GSK2373690] | 4
40 | COc1ccc(-n2cnc3c(N)ncnc32)cc1 [SKF-97236] | 19
41 | Nc1nc(-c2ccccc2F)c(-c2ccnc3ccccc23)s1 [GW560459] | 7
42 | O=C(Nc1n[nH]c2cc(-c3ccccc3F)ccc12)C1CC1 [SB-733371] | 0
43 | Cc1nnc(-c2ccc3ncn(-c4ccc(S(C)=O)cc4)c3c2)o1 (centres unmarked) | 0
44 | CCn1c(-c2ccoc2)nc2cnccc21 [SB-733887] | 18
45 | CCC(=O)c1c(-c2ccccc2)c2cc(Cl)ccc2c(=O)n1Cc1cc(S(C)(=O)=O)n(CC(F)F)n1 | 0
46 | FC(F)(F)c1ccc(-c2ncn(CCCN3CCOCC3)c2-c2ccncc2)cc1 [SB-217780] | 0
47 | COc1ccc(CNC(=O)NC2CCN(c3ccnc(Nc4ccc(F)cc4)n3)C2)cc1 (centres unmarked) [GSK1379706] | 30
48 | COc1cc2ncn(-c3cc(OCc4ccncc4Br)c(C(N)=O)s3)c2cc1OC [GW854278] | 35
49 | COC(=O)c1c(-c2ccccc2)c2cc(C)ccc2c(=O)n1Cc1ccccc1 | 0
50 | COc1ccc(-c2coc3ccc(-c4nnc(SCc5cccc(C#N)c5)o4)cc23)cc1 | 0
51 | Cc1ccc(-c2ccc3c(ccc4sc5c(c43)NC[C@@H](C)N=C5N(C)C)n2)cn1 | 0
52 | O=c1cc(N2CCOCC2)nc2n(Cc3ccc(F)c(Cl)c3)ccn12 [GSK2297099] | 4
53 | COc1cc2ncn(-c3cc(OCCCc4ccccc4)c(C(N)=O)s3)c2cc1OC [GSK205189] | 8
54 | CN1C(=O)C(Nc2cc(Cl)c(O)c(Cl)c2)=C(c2ccc(Cl)cc2)C1=O [SB-404321] | 35
55 | CCC(=O)c1c(-c2ccccc2)c2cc(Cl)ccc2c(=O)n1Cc1cc(C(=O)NC2CC2)n(C)n1 | 0
56 | O=C1NC(=O)C(c2ccccc2)=C1Nc1cccc(O)c1 [SB-390534] | 0

Row | Compound | %Inh [%]
57 | COc1cc2nccc(Nc3cccc(Oc4ccccc4)c3)c2cc1OC.Cl [GW284543] | 11
58 | Cc1nn2c(=O)cc(N3CCOCC3)nc2n1Cc1cccc(Cl)c1Cl [GSK2342769] | 3
59 | O=C(Nc1n[nH]c2nc(-c3ccccc3)c(Cl)cc12)C1CC1 [SB-734909] | 0
60 | Cl.NS(=O)(=O)c1cccc(Nc2cc(-c3ccc(F)cc3)n[nH]2)c1 [GW824645] | 0
61 | Cc1cc(Nc2nc(-c3cccc(C)n3)nc3ccccc23)ccn1 [GW872411] | 0
62 | Nc1n[nH]c2nnc(-c3ccccc3)c(-c3ccccc3)c12 [GW554060] | 41
63 | CCC(=O)c1c(-c2ccccc2)c2cc(Cl)ccc2c(=O)n1Cc1ccc(C(=O)O)cc1 | 0
64 | Nc1ncnc2c1ncn2-c1cccc(F)c1 [SKF-97560] | 73
65 | Cl.c1ccc(Cn2cnc3cc(Nc4ncnc5ccccc45)ccc32)cc1 [GW272142] | 21
66 | COc1cc2nccc(Nc3ccc(OCc4ccc(NC(C)=O)cc4)cc3)c2cc1OC.Cl [GW440135] | 16
67 | CCS(=O)(=O)c1ccc(OC)c(Nc2ncc(-c3ccc(F)cc3)o2)c1.Cl [GW591947] | 4
68 | Cc1cccc(-c2nc(Nc3ccc4c(cnn4C)c3)c3ccccc3n2)n1 [GW876731] | 7
69 | CCS(=O)c1ccc(-c2coc3ccc(-c4nnc(C)o4)cc23)cc1 (centres unmarked) | 3
70 | Cc1cccc(-c2cc(-c3c[nH]nc3-c3ccccn3)ccn2)c1 [GW679395] | 22
71 | COc1cccc(-n2cnc3c(N)ncnc32)c1 [SKF-97416] | 0
72 | CCC(=O)c1c(-c2ccccc2)c2cc(Cl)ccc2c(=O)n1Cc1cc(S(C)(=O)=O)n(CC(N)=O)n1 | 0
73 | CCCC(=O)Nc1n[nH]c2ncc(-c3cccc4ccccc34)cc12 [SB-642057] | 6
74 | Cc1nc(N(C)[C@H]2CN(C(=O)CC#N)CC[C@H]2C)c2cc[nH]c2n1 | 0
